The sample as a whole holds a higher share of hits than the screen did.
mHTT-CaM PPI inh: mHTT-calmodulin interaction abrogation | P42858 | AlphaScreen His-mHTT/GST-CaM binding, luminescence | inhibition, % at 15 µM | hit rate 3.6% among 190,000 | AID 1671202;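 further: 0% = both proteins with DMSO and 100% = one protein alone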
Pf apPOL block: Pf-apPOL DNA polymerase inhibition; Recombinant Pf-apPOL, molecular beacon fluorescence, 1.5 h; inhibition, % at 10 µM; hit rate 0.25% among 210,000
* = called active by the depositor; x = no result shown; + = active, no number. No stated cut-off is given here; in the data, active means inhibition above about 50%; inactive means the rest.

SMILES | mHTT-CaM PPI inh | Pf apPOL block
CCN(CC)c1ccc(C=Cc2cc(=O)cc(C)o2)cc1 | -38.3 | -21.6
CCOc1ccc(NC(=O)CC2Sc3ccccc3NC2=O)cc1 (stereo unspecified) | 2.1 | 2.2
c1cc(CN2CCCC(c3n[nH]c(C4CC4)n3)C2)co1 (stereo unspecified) | -5.5 | 1.7
O=C1CC(c2ccccc2)Sc2ccccc2N1Cc1ccccc1 (stereo unspecified) | 80.3* | -4.7
COc1ccccc1C1CC(c2c(-c3ccccc3)c3cc(Br)ccc3[nH]c2=O)=NO1 (stereo unspecified) | 15.0 | 4.5
Cc1c(N=Cc2cn(-c3ccccc3)nc2-c2cccnc2)c(=O)n(-c2ccccc2)n1C | 31.0 | -8.1
COc1cc2c(cc1NCc1ccccn1)oc1ccccc12 | 15.0 | -4.3
CNc1ccc(OC(F)(F)F)cc1 | -4.1 | x
CN1CCCc2cc(CCNC(=O)C(=O)NCc3cccs3)ccc21 | 17.2 | -1.3
COc1ccc(CNC(=O)[C@@H]2CC=C[C@@H]3CCN(Cc4ccccc4)C(=O)[C@@H]32)cc1 | 5.3 | -0.5
COc1ccc(NC(NC(=O)c2cccc(Cl)c2)C(Cl)(Cl)Cl)cc1 (stereo unspecified) | 65.0* | -5.7
COc1ccc(OC)c(NC(=O)c2cc3c(n2C)CCN(Cc2ccc(C)cc2)C3)c1 | 78.3* | -4.8
S=c1[nH]nc(Nc2ccccc2)n1-c1ccccc1 | -3.0 | x
Cc1ccc(N=c2oc3ccc([N+](=O)[O-])cc3cc2C(=O)Nc2nccs2)cc1 | -5.0 | -3.3
COc1ccc(CN2CCc3nc(N4CCN(c5ccccc5)CC4)ncc3C2)cc1 | 33.0 | 0.0
Nc1sc2c(c1-c1nn[nH]n1)CCCC2 | 90.1* | x
CCOc1ccc(CN2CCc3nc(Nc4ccc5c(c4)OCCO5)ncc3C2)cc1OC | 52.6* | 2.6
COc1ccc(NC(=O)CN(c2ccc(Cl)cc2C)S(C)(=O)=O)c(OC)c1 | 6.1 | -5.6
CCOc1ccc(C(=O)Nc2cccc(C)n2)cc1OCC | 1.0 | -4.1
COc1ccc(-c2cc3n(n2)CCCN(Cc2ccoc2)C3)cc1 | 12.6 | -3.0
COc1cccc(C(c2c(O)cc(C)oc2=O)c2c(O)cc(C)oc2=O)c1 | -1.0 | -3.2
Cc1ccc(C)c(S(=O)(=O)NCCC2CCN(C(=O)c3ccc(F)cc3)CC2)c1 | 61.1* | 1.5
COc1ccc(/C=C2/N=C(c3cccc(I)c3)OC2=O)cc1[N+](=O)[O-] | 17.0 | -2.0
Clc1cccc2nnc(-c3cccc(OCc4ccccc4)c3)n12 | 14.0 | -2.8
CC(=O)N1CCC2(CC1)Nc1cccnc1NC2=NCc1ccccc1 | 0.6 | -5.2
SMILES | mHTT-CaM PPI inh | Pf apPOL block
CCC(C(=O)O)N1C(=O)C(=Cc2cc(OC)c(OC)c(OC)c2)SC1=S (stereo unspecified) | 19.1 | 1.6
CN1C(=O)CC(C(=O)Nc2cccc(Cl)c2)SC1=Nc1cccc(C(F)(F)F)c1 (stereo unspecified) | 6.0 | -0.9
O=C(C1CC(=O)N(c2ccc(F)c(Cl)c2)C1)N1CCc2c(nc3cc[nH]n3c2=O)C1 (stereo unspecified) | 13.8 | -2.3
O=C1Nc2ccccc2OC1C(=O)N1CCN(c2cccc(Cl)c2)CC1 (stereo unspecified) | 1.6 | -2.3
Cc1ccccc1C(=O)Nc1cccn2nc(C3CC3)nc12 | 16.8 | -23.5
COc1cccc(C2CC(c3ccc(C)cc3)Nc3ncnn32)c1OC (stereo unspecified) | 14.0 | -6.4
COc1ccc(-c2[nH]ncc2-c2cnn(-c3ccccc3)c2)c(O)c1C | 16.6 | 3.0
COc1cc(C)ccc1OCCOc1ccccc1[N+](=O)[O-] | -7.3 | -5.2
COc1ccc(NC(=O)c2ccc(-c3cccc(Cl)c3)o2)cc1 | 7.0 | -5.5
CCc1ccccc1NC(=O)N1CCc2cn(CCOC)c3cccc(c23)C1 | 14.5 | -4.4
O=C1c2ccccc2-c2onc3c(Cl)cc(O)c1c23 | 53.0* | -1.1
Cc1ccc(-c2csc(Nc3ccc(O)cc3)n2)cc1C | 86.3* | 2.5
Cc1ccccc1Cc1c(C)nc2nc(SCC(=O)NCc3ccccc3)nn2c1C | 6.0 | -5.8
CCOc1ccc(CCNC(=O)Cn2nnc(-c3ccc(F)cc3)n2)cc1OCC | -1.0 | -41.0
Cc1nc2c(C(=O)NC3CCCC3)c[nH]n2c(=O)c1Cc1ccc(Cl)cc1 | 55.0* | 8.8
Cc1nnc2sc(SCC(=O)c3ccc(Cl)cc3)nn2c1=O | 2.4 | -5.0
COc1ccc(-c2c(C)oc3cc(OC(=O)C(C)C)ccc3c2=O)cc1OC | 84.2* | -7.0
CN(C)c1ccc2nc3ccc(=O)cc-3sc2c1 | 59.0* | x
COc1cccc(/C=C2/N=C(C3CCCCC3)OC2=O)c1OC | -8.0 | -5.5
O=C(Nc1c(F)c(F)c(F)c(F)c1F)c1ccccc1 | -9.9 | -8.6
CCOc1ccc(N=C2C(=O)Nc3ccc(C)c(Br)c32)cc1 | 57.0* | -2.0
O=C1c2ccccc2C(=O)C1(Nc1ccc(I)cc1)c1ccccc1 | 43.0 | -6.8
N#C/C(=C\c1c[nH]c2ccccc12)c1[nH]nc(N)c1C#N | 54.1* | 1.0
COc1ccccc1CCC(=O)N1CCC(c2nc3cccnc3n2C)C1 (stereo unspecified) | -3.2 | -5.2
CCN(CC)c1ccc(C=Nc2ccccc2)c(O)c1 | 8.0 | -6.3
SMILES | mHTT-CaM PPI inh | Pf apPOL block
COc1cccc(NC2=C(N3CCCC3)C(=O)c3ccccc3C2=O)c1 | 100.2* | 0.1
Fc1ccc2c(c1)C1OCCC1C(c1ccccc1)N2 (stereo unspecified) | 0.6 | x
Cc1nc2cccc(-c3cc(-c4ccccc4O)[nH]n3)c2o1 | 67.0* | -6.3
COc1cc(/C=C(\C#N)c2nc3ccccc3[nH]2)cc(OC)c1OC | 8.0 | -2.6
CCN(CC)Cc1c(O)ccc2c1OC(=Cc1cccc(Cl)c1)C2=O | 53.3* | -2.2
COc1ccc(CN2CC[C@H]3C=CC[C@@H](C(=O)Nc4ccc(Cl)c(C(F)(F)F)c4)[C@H]3C2=O)cc1OC | 56.4* | -7.1
CCCC(=O)Nc1nc2c(s1)CN(S(=O)(=O)c1ccccc1)CC2 | 4.6 | -6.8
Cc1cccc(NC(=O)C2C(c3ccccc3)C2(Cl)Cl)c1C (stereo unspecified) | -8.6 | 66.8*
Cc1ccc(-c2ncc(C(=O)N3CCCCCC3)c(-c3ccncc3)n2)cc1 | 55.5* | -5.4
COc1cccc(CCNC2CC(=O)N(c3ccc(NC(C)=O)cc3)C2=O)c1 (stereo unspecified) | 4.4 | -5.8
O=C(Nc1ccc(F)c(F)c1)c1ccc(F)c(S(=O)(=O)NCc2ccco2)c1 | 0.0 | -21.4
CC1(C(=O)n2cnc3ccccc32)CC1(Cl)Cl (stereo unspecified) | -4.0 | -1.0
COCc1cc(C)nc2sc(-c3ccc([N+](=O)[O-])cc3)c(N)c12 | -2.0 | -5.7
COc1ccc(NCc2ccc(C)s2)cc1OC | 70.9* | 6.5
Cc1[nH]c2ccccc2c1SCCNC(=O)COc1ccc(Cl)cc1Cl | 93.0* | -22.2
CN(C)C(=O)Cc1ccc(NC(=O)Nc2ccc(Cl)c(Cl)c2)cc1 | -12.1 | -9.6
CCCCC(C(=O)O)N1C(=O)C(=Cc2ccco2)SC1=S (stereo unspecified) | 29.2 | 52.3*
O=C(Nc1ccc(Br)cc1F)c1ccc(N2CCOCC2)nn1 | -5.1 | -8.9
Cc1ccccc1C(=O)Nc1ccc(-c2nc3ccccc3o2)c(O)c1 | 10.6 | -5.9

Screening results (PubChem)
